Assay outcomes (PubChem)
ClpP mod: qHTS Assay for Activators of ClpP; ATP-dependent Clp protease proteolytic subunit (Bacillus subtilis (strain 168)), P80244; purified B. subtilis ClpP, FRET peptide cleavage, 20 min; Potency, µM (top dose mostly 57.5 µM); 1.9% of 340,000 active; AID 651965, 2013; active = well fitted falling curve with a large enough effect; inconclusive = small, poorly fitted or top-dose-only effect; inactive = no such curve, though single readings can be large or run the other way; note: the source files actives as falling curves though it sought activators and does not explain the sign; nearly all actives have a fitted effect of over 65% in size
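Buffer: 100 mM Tris/HCl pH8, 100 mM KCl, 0.05% low protease BSA, 2.5% glycerol, 0.01% Tween-20. ClpP 10 microg/mL final; 20 min RT; delta FRET normalized to ADEP and DMSO controls.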
IL-1B inflam inh: qHTS for Inhibitors of Inflammasome Signaling: IL-1-beta AlphaLISA Primary Screen; 4.7% of 360,000 active; AID 743279, 2014; activity change, % at 57.5 µM; THP-1 LPS/ATP IL-1B secretion, AlphaLISA, 16 h; active compounds read low; in the data active = activity change below about -50%; inconclusive = mostly about -30% to -49%
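Secreted IL-1B measured by AlphaLISA bead assay after 16 h compound exposure of THP-1 cells; compounds (final up to 57.5 uM) added 1 h before LPS (250 ng/mL) and ATP (1.25 mM) stimulation; lower signal means less secretion.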
DRD3 agonist: qHTS of D3 Dopamine Receptor Agonist: qHTS; D(3) dopamine receptor (Homo sapiens), P35462; D3R DiscoveRx beta-arrestin cells, luminescence, 90 min; max activation, %; 0.58% of 410,000 active; AID 652048, 2013; in the data active = max activation above about 30%
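Agonist-mode cell screen: cells plated at 1500/well and incubated overnight at 37 °C, then exposed to library compounds for 90 min at 37 °C. Detection reagent was added for 30–60 min at room temperature, and luminescence was read.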
DT40 TDP1 no CPT: qHTS for Inhibitors of human tyrosyl-DNA phosphodiesterase 1 (TDP1): qHTS in cells in absence of CPT; DT40 Tdp1-/- hTDP1 cells, no CPT, ATP luminescence, 48 h; Potency, µM (highest dose often 46.2 µM), hits mostly inhibitors; AID 686978, 2013; 15% of 420,000 active; note: nearly all actives have a fitted effect of over 55% in size
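Chicken DT40 Tdp1-/- cells complemented with human TDP1, screened without camptothecin (DMSO vehicle only), 400 cells/well. Compounds pin-transferred, cells incubated at 37 °C for at least 48 hr. Growth read as ATP-dependent luminescence (CellTiter-Glo, 30 min at RT).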
TDP1 cell CPT: qHTS for Inhibitors of human tyrosyl-DNA phosphodiesterase 1 (TDP1): qHTS in cells in presence of CPT; chicken DT40 Tdp1-/-;hTDP1 cells + 20 nM CPT, ATP luminescence, 48 h; Potency, µM (series often up to 46.2 µM), usual class: inhibitors; 12% of 420,000 active; AID 686979, 2013; note: nearly all actives have a fitted effect of over 55% in size
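Cell growth measured by CellTiter-Glo luminescence after a minimum 48 h, 37 C compound exposure with 20 nM CPT in Tdp1-knockout DT40 cells stably expressing hTDP1, seeded 400/well; qHTS titration format.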
DRD3 antagonist: qHTS of D3 Dopamine Receptor Antagonist: qHTS; D3R cells, DiscoveRx beta-arrestin luminescence, antagonist mode; active compounds read low; max response, negative = inhibition, %; 2.5% of 360,000 active; in the data active = max response below about -50%; inconclusive = no clear call, values can overlap the other calls
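Cells expressing the human receptor were seeded at 1500 cells/well, incubated overnight at 37 degrees C in 5% CO2, then exposed to library compounds with dopamine controls for 90 minutes at 37 degrees C before luminescent detection.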
Numbers stand for hits; i = inactive; ? = inconclusive; nt = not tested or not shown; [ ] = another dose, or the depositor's remark. Most compounds without a hit are left out; they make up all but 21% or so of the library. Unless noted, calls come from the whole dose curve; as a rule, active = well fitted inhibition curve with a large enough effect; inconclusive = small, poorly fitted or top-dose-only effect; inactive = flat fitted curve, though single readings scatter.

SMILES	ClpP mod	IL-1B inflam inh	DRD3 agonist	DT40 TDP1 no CPT	TDP1 cell CPT	DRD3 antagonist
COc1cc(CNCCNC(=O)c2nonc2N)ccc1OCc1ccc(Cl)nc1	i	i	i	?	?	i
Cc1nc(N2CCN(S(=O)(=O)c3ccc(Br)cc3)CC2)c2c(C)c(C)sc2n1	nt	i	i	?	21µM	-55
CCOC(=O)c1c(C)[nH]c(C(=O)OCC(=O)N(C)CC(=O)Nc2ccccc2Cl)c1C	i	i	i	?	?	i
CC1(c2nnc(-c3cccc(Cl)c3)o2)CC(c2cccc([N+](=O)[O-])c2)=NO1 (stereo unspecified)	i	i	i	?	i	i
COc1ccc(-c2cc3nc(C)c(CCC(=O)NC(C)c4ccccc4)c(C)n3n2)c(OC)c1 (stereo unspecified)	i	nt	i	?	i	nt
COCCN(Cc1nc(C(c2ccccc2)c2ccccc2)no1)C(C)C	nt	i	i	?	i	i
CC(C)Oc1cccc(C(=O)C2CCCN(C(=O)c3noc4c3CCCC4)C2)c1 (stereo unspecified)	nt	i	i	20.6µM	18.4µM	i
COc1ccccc1CNC(=O)CSc1cc(C)[nH]c(=O)n1	i	nt	i	i	i	nt
CCCOc1ccccc1N/C(N)=N/c1nc(C)cc(C)n1	nt	i	i	?	?	i
C/C=C/C1=CC(=O)C[C@H](c2ccc(Cl)cc2)C1	i	-82	i	?	?	i
CCCCn1c(=O)c2oc3ccccc3c2n(CC(=O)Nc2ccc(CC)cc2)c1=O	i	nt	i	?	13µM	nt
O=C(CN1CCc2ccccc2C1)Nc1ccccc1Cl	i	i	i	?	i	?
CCCS(=O)(=O)c1nnnn1-c1cccc(OC)c1	i	-67.0	i	5.17µM	3.66µM	?
Cc1nc2ccccc2c2oc(C(=O)N3CCC(N4CCCCC4)CC3)cc12	i	?	i	?	?	i
O=C(Nc1c(C(=O)N2CCN(c3ccccc3)CC2)oc2ccccc12)c1ccccc1F	?	nt	i	?	?	nt
CN(C)c1ccc(/C=C/c2ccnc3c(Cl)cccc23)cc1	i	nt	nt	7.9µM	11µM	nt
C[C@@H]1CN([C@@H](C)CO)C(=O)Cc2cc(NC(=O)Nc3ccc4c(c3)OCO4)ccc2O[C@@H]1CN(C)C(=O)NC1CCCCC1	i	i	i	?	?	i
COc1ccc(-n2sc3ccc(F)cc3c2=O)cc1	i	-106	i	2.6µM	2.6µM	-55
Cc1ccc(OCCCCn2cnc3ccccc32)c(C)c1	i	i	i	8.2µM	13µM	-57
COc1ccc(C2Nc3ccccc3C(=O)N2O)cc1CN1CCOCC1 (stereo unspecified)	i	i	i	i	i	i
c1ccc(COc2ccccc2CNC23CC4CC(CC(C4)C2)C3)cc1	nt	-95	i	15µM	18µM	i
COc1ccc(-c2csc(NC(=O)CC(NC(C)=O)c3ccccc3)n2)cc1OC (stereo unspecified)	i	i	i	?	?	i
O=S1(=O)CC(N2CCC(c3ccccc3)CC2)CN1C1CCCCC1 (stereo unspecified)	i	i	i	?	?	i
Cn1c(=O)c2cc(NC(=O)CCc3ccc(O)cc3)ccc2n1Cc1cccc(C(F)(F)F)c1	i	i	i	21µM	?	i
Cc1[nH]nc2c1C(c1c[nH]c3ccccc13)C(C#N)=C(N)O2 (stereo unspecified)	nt	i	i	i	i	i
SMILES	ClpP mod	IL-1B inflam inh	DRD3 agonist	DT40 TDP1 no CPT	TDP1 cell CPT	DRD3 antagonist
O=C(CSc1nc2c(sc3ccccc32)c(=O)n1CCCN1CCCC1)NCc1ccccc1	i	-100	i	?	i	i
Cc1noc(C)c1COc1cccc(C(=O)Nc2ccccc2)c1	i	i	i	i	i	i
COC(=O)/C=C/c1cc(O)ccc1O	nt	nt	nt	1.2µM	0.73µM	nt
COc1cccc2c(C)nc(Nc3nc(CSc4nnc(C)s4)cc(=O)[nH]3)nc12	i	i	i	18µM	23µM	i
CCOC(=O)c1c(NC(=O)CSc2nc3ccccc3c(=O)n2-c2ccc(F)cc2)sc(C(C)=O)c1C	i	i	i	i	i	i
Cc1ccc(C(=O)NCCN2CCCC2)cc1	i	i	i	i	i	?
CC(=O)Nc1ccc(CNc2nc(NCc3cccs3)nc3ccsc23)cc1	i	i	i	i	i	i
Cc1ccccc1Nc1nc(N)nc(COC(=O)[C@@H](NC(=O)c2ccccc2Cl)C(C)C)n1	i	i	i	?	?	i
CC1=NN(C(=O)c2c(Br)c(C)nn2C)C(O)(C(F)(F)F)C1 (stereo unspecified)	i	i	i	1µM	1.2µM	i
CCCc1ccc2oc(C(=O)NCCN3CCCC(O)C3)c(C)c2c1 (stereo unspecified)	i	-66.3	i	?	?	i
O=C(c1ccccc1)N1CCN2C(=O)c3ccccc3C12c1ccc(Cl)cc1 (stereo unspecified)	i	?	i	18.4µM	20.6µM	i
CN1CCc2c(sc(N)c2C(=O)c2ccc(Cl)cc2)C1	i	i	i	?	?	i
OC(COc1ccccc1)CN1CCN(c2ccccc2)CC1 (stereo unspecified)	i	i	i	i	?	-71
O=S1(=O)NC2c3ccccc3CC2O1 (stereo unspecified)	i	i	i	?	12µM	i
CCOC(=O)c1c(C)oc2ccc(O)c(CN3CCCCC3)c12	i	-69	i	i	?	i
Nc1nc(SCC(=O)Nc2ccc(Cl)c(S(=O)(=O)N3CCOCC3)c2)n[nH]1	i	i	i	i	i	i
Cc1ccc(S(=O)(=O)Nc2cccc(CP(=O)(c3ccccc3)c3ccccc3)c2)cc1	nt	i	i	i	i	i
Cc1cccc(-n2c(=O)[nH]c3c(C(N)=O)nc(C(C)C)nc32)c1	22µM	i	i	?	?	i
O=C(NC1CCCCCC1)C1CCN(S(=O)(=O)c2cccc3cccnc23)CC1	i	i	i	i	i	i
CCOCc1c(C(=O)Nc2ccccc2N2CCN(C)CC2)oc2ccccc12	i	-57.5	i	10.3µM	8.2µM	i
O=C(Nc1c(C(=O)N2CCC(N3CCCCC3)CC2)oc2ccccc12)c1ccc(F)cc1	i	?	i	?	?	i
O=C(CN1C(=O)C2CC=CCC2C1=O)Nc1nc(-c2ccc(F)c(F)c2)cs1 (stereo unspecified)	i	i	i	21µM	?	i
COc1cc2cc(C(=O)NCCc3c[nH]c4ccccc34)c(N)nc2cc1OC	?	?	i	16µM	?	i
O=C(NC1CCCCC1)C(c1ccc(-c2ccccc2)cc1)n1c(=O)c(-c2ccco2)nc2ccccc21 (stereo unspecified)	i	i	i	15µM	?	i
Cc1nnc(-c2ccco2)c2cn(-c3cccc(Br)c3)nc12	nt	nt	i	23.1µM	?	i
